Molecules are shown by their SMILES. The panel holds about 83,000 compounds, 20% with a hit somewhere; the sample as a whole holds those more often.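 Assay: single dose, 48 h. Readout: percent growth (0 = no net growth; negative = cell death). Active: <10.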 Calls of active or inactive are those of the source.

This assay has as its system HOP-92 NSCLC. The experiment in a line: NCI-60 one-dose screen, 48 h (100 = growth as untreated, 0 = no growth, -100 = all killed). To be noted: 10 µM. The protocol: Growth inhibition of the HOP-92 human Non-Small Cell Lung tumor cell line is measured as a screen for anti-cancer activity. Cells are grown in 96 well plates and exposed to the test compound for 48 hours. Compounds are tested at a single concentration, which is 10^-5 M for most compounds. The reported endpoint is percent growth (GI% or GIPRCNT), where numbers from 0 - 100% represent growth inhibition, and numbers from -100% - 0 represent cell death. For example, a value of 40 represents 60% growth inhibition. A value of 0 means no net growth occurred over the course of the experiment. A value of -40 indicates 40% of cells at the beginning of the experiment died by the end of the experiment. A value of -100 means all cells are dead at the end of the experiment.
NCI-60 Human Tumor Cell Lines Screen was performed using the standard one-dose NCI protocol, which is described in more detail at https://dtp.cancer.gov/discovery_development/nci-60/default.htm.
Compounds with GIPRCNT values below 10 were considered active. Activity score was based on GIPRCNT using the following formula: […]
Score is 0 for GIPRCNT values of 100 or above, 50 for GIPRCNT values of 0, and 100 for GIPRCNT values of -100.
For the compound `CC(=O)Cc1ccc(-c2ccccc2)cc1`, the growth was 96.3% (inactive).

For `O=c1c2ccccc2c(Br)c(Br)c2ccccc12`, the growth is 83.7% (inactive).

In the case of `O=C(NCc1ccco1)Nc1c(Cl)cc(Cl)cc1Cl`, the growth is 79.6% (inactive).

In the case of `O=c1cc2oc3cc(O)c(O)cc3c(-c3ccccc3O)c-2cc1O`, the growth is 7.48% (active).

`O=C(O)CCCC(=O)O`: the growth was 72.6% (inactive).

`CC(=O)Cc1cc(-c2cc(CC(C)=O)[nH]n2)n[nH]1`: the growth was 104% (inactive).

Turning to `CCCCNC(=O)C(=O)NCCCC`, the growth is 104% (inactive).

Turning to `CCOC(=O)c1[nH]c(C)c(C(=O)O)c1C`, the growth is 104% (inactive).

As to `OC(c1ccccn1)C(O)c1ccccn1` (stereo not given), the growth was 98.9% (inactive).

With `CC1(O)OC(COc2ccc(Cl)cc2)COC1O` (stereo not given), the growth is 105% (inactive).

With `O=C(NN=C1CCCCC1)C(=O)NN=C1CCCCC1`, the growth was 101% (inactive).

Take `O=C(CS)Nc1ccc2ccccc2c1`: the growth was 101% (inactive).

Take `CCCCCC(C)(CC(=O)O)CC(=O)O`: the growth is 119% (inactive).

On to `c1c(-c2cc(C3CC3)[nH]n2)n[nH]c1C1CC1`, for which the growth is 89% (inactive).

With `CC(=O)OCCC(C)CCC=C(C)C` (stereo not given), the growth was 98.8% (inactive).

For `O=C(O)COCC(=O)O`, the growth is 72.4% (inactive).

As for `CCOC(=O)c1ccc(Nc2sc(C(=O)c3cccc([N+](=O)[O-])c3)c(N)c2C#N)cc1`, the growth was 43% (inactive).

Consider `Oc1ccccc1O`, for which the growth is 90.5% (inactive).

For the compound `CCOC(=O)CNN`, the growth is 99.4% (inactive).

For `O=C(Cc1ccc(OCc2ccccc2)cc1)NCc1ccc2c(c1)OCO2`, the growth is 86.8% (inactive).

`O=[N+]([O-])c1ccccc1N=Nc1ccc(O)cc1O`: the growth was 112% (inactive).

On to `CC12CC3CC1C(C(=O)O2)C3C(=O)O` (stereo not given), for which the growth is 107% (inactive).

Turning to `COc1ccc(OC)c(/C=C2\CCc3ccccc3C2=O)c1`, the growth was 45.2% (inactive).

With `Cc1cc(C(O)(c2ccc(Nc3ccccc3)cc2)c2ccc(Nc3ccc(S(=O)(=O)O)cc3)cc2)ccc1N` (stereo not given), the growth was -23.8% (active).

With `CC(=O)c1ccc(C)c(N)c1`, the growth is 92.9% (inactive).

Regarding `O=C(CN1CCNCC1)N1CCOCC1`, the growth is 103% (inactive).

Take `Brc1cnc2ccccc2c1`: the growth was 95.1% (inactive).

With `COc1cc(/C=C/C(=O)c2ccccc2)cc(OC)c1OC`, the growth is 76% (inactive).

Take `Oc1ccc(N=Nc2ccc(Br)cc2)c(O)c1`: the growth is 64.3% (inactive).

Regarding `CC(=O)NC(N)=S`, the growth is 89.7% (inactive).

In the case of `O=C(O)[C@@H]1[C@H]2C[C@H]3c4[nH]c5ccccc5c4CCN3C[C@@H]2CC[C@@H]1O`, the growth was 109% (inactive).

Take `CN(C)CCN(C)CC(C)(C)C(=O)/C=C/c1ccc(Cl)cc1`: the growth is -24.9% (active).

In the case of `CCCC1(c2ccccc2)NC(=O)NC1=O` (stereo not given), the growth was 78.4% (inactive).

Regarding `c1csc(-c2cc(-c3cc(-c4cccs4)[nH]n3)n[nH]2)c1`, the growth is 93.6% (inactive).

For `Oc1ccc(Cc2ccccc2)c2cccnc12`, the growth is -0.901% (active).

Take `O=C(c1ccccc1)C1CCC1`: the growth was 86.6% (inactive).

In the case of `O=c1[nH]c(O)c(/C=C2/C=Nc3ccccc32)[nH]1`, the growth is 84.5% (inactive).

With `O/N=C/c1ccc(O)cc1O`, the growth was 92% (inactive).

With `O=[N+]([O-])c1ccc(/C=C/C=C/c2ccccc2)c(Cl)c1`, the growth is 84.4% (inactive).

As for `O=C(Nc1ccccc1)OCCc1ccccc1`, the growth is 82.5% (inactive).

(Values after PubChem BioAssay (NCI).)
